# Experimental data as given in PubChem BioAssay (EPA / NIEHS).
# Some compounds were tested as several samples or in several runs, with calls that do not always agree. Activity calls are given as the source filed them. Rule for the calls: active = hit-call score of the fitted dose curve at least 0.9, where 1 is the maximum; inactive = score below 0.9.
# Assay: CCTE_Shafer_MEA_dev_per_network_spike_spike_percent: CCTE's Neural Network Formation Assay for Percent of Spikes in a Network Spike, Shafer Lab (AID 2284054)
# Procedure: CCTE_Shafer_MEA_dev assay is conducted using Axion Biosystems 48 well microelectrode array (MEA) plates and Maestro recording system. Each well of the MEA plate contains a grid of 16 microelectrodes embedded in the culture surface. Electrically active cells, such as neurons, can be cultured over the electrodes, and electrical activity in these cells can be recorded extracellularly. The spontaneous firing of neurons is captured from each electrode on a microsecond timescale providing both temporally and spatially precise data. […] The CCTE_Shafer_MEA_dev assay uses primary cultures of rat cortical neurons. Recordings are made on days post-plating 5, 7, 9 and 12. As these cultures mature over time, neural networks develop functional activity and form cohesive networks in which electrical activity can be highly coordinated. CCTE_Shafer_MEA_dev_per_network_spike_spike_percent is 1 of 19 assay components of the CCTE_Shafer_MEA_dev assay. It measures the percent of spikes (action potential firings) in a network spike (temporally-clustered group of spikes across multiple electrodes) as the number of spikes that occur within a 0.05 s time window at the peak of a network spike divided by the total number of spikes during a recording in a microelectrode array (MEA) using Axion Biosystems Maestro 768 channel amplifier with the AxIS adaptive spike detector. To collapse across multiple recordings made on days post-plating 5, 7, 9 and 12, the trapezoidal area-under-the-curve of the component is calculated.Data from the assay component CCTE_Shafer_MEA_dev_per_network_spike_spike_percent was analyzed into 1 assay endpoint. This assay endpoint, CCTE_Shafer_MEA_dev_per_network_spike_spike_percent, was analyzed in the negative analysis fitting direction relative to DMSO as the negative control and baseline of activity. Using a type of functional reporter, gain or loss-of-signal activity can be used to understand electrical activity.
# On the day prior to culture, each well was coated thoroughly with 150 uL of 0.05% polyethyleneimine (PEI, Sigma Cat P3143) in 50 mM HEPES (Sigma Cat H7523) at a pH of 8. The plate was incubated at 37C for one hour. PEI was rinsed out with 500 uL of sterile water three times. Plates were stored at 4C until the day of culture. This culture was plated at a seeding density of 1.5 x 10^5 cells/well on a 48-well MEA plate, prepared as described above. Cells were administered via a 25 uL media/laminin ([…]; Sigma Cat L2020-1MG) drop directly onto the microelectrode array, as adding the cells with the laminin results in better attachment than pre-coating with laminin. After 2 hours, an additional 475 uL of cortical media was added and the cells returned to the incubator. Exposure starts at day 0 of plating and is continued over twelve days of network development until the experiment is terminated. Cells are fed with fresh medium on DIV 5 and 9, following the recordings on those days. The entire volume of media in the well is exchanged and any vehicle or compound treatment is renewed. Complete details are found in OP-NHEERL/ISTD/SBB/TJS/2015-03-r0 (available on request, email shafer.tim@epa.gov). Measurement of the electrical activity is non-invasive, and recordings can be made from the same plate over multiple different days of the culture. In cortical neurons, this allows for the measurement of extracellular action potentials over the period during which networks form in the MEA plate.
Structure (SMILES),outcome,AC50
CC(O)C(F)(F)C(F)(F)F (stereo unspecified),inactive,
CCOc1ccc(C(C)(C)COCc2cccc(Oc3ccccc3)c2)cc1,,10 µM (active)
O=P1(N(CCCl)CCCl)NCCCO1 (stereo unspecified),inactive,
CCC1(c2ccccc2)C(=O)N=C(O)NC1=O (stereo unspecified),inactive,
ClC1=C(Cl)C2(Cl)C3C(Cl)C(Cl)CC3C1(Cl)C2(Cl)Cl (stereo unspecified),,7.62 µM (active)
CC(C)(C)c1ccccc1OP(=O)(Oc1ccccc1)Oc1ccccc1,inactive,15 µM (active)
C=CC(=O)OCC(F)(F)C(F)F,,15 µM (active)
c1cc2c3c(cccc3c1)CC2,inactive,
OCC(F)(F)OC(F)(F)C(F)(F)OC(F)(F)C(F)(F)OC(F)(F)CO,inactive,
OCC(F)(F)OC(F)(F)C(F)(F)OC(F)(F)CO,inactive,
c1ccc(OP(Oc2ccccc2)Oc2ccccc2)cc1,inactive,
CCOP(=S)(OCC)SCSCC,inactive,92 µM (active)
CO/N=C(/C(=O)OC)c1ccccc1COc1ccccc1C,,0.902 µM (active)
CCCCC(CC)COC(=O)c1c(Br)c(Br)c(Br)c(Br)c1C(=O)OCC(CC)CCCC (stereo unspecified),inactive,
O=C(O)C1C(C(=O)O)C2(Cl)C(Cl)=C(Cl)C1(Cl)C2(Cl)Cl (stereo unspecified),inactive,
O=C(O)C=CC(F)(C(F)(F)F)C(F)(F)F,inactive,
O=P(Oc1ccccc1)(Oc1ccccc1)Oc1ccccc1,inactive,
O=S(=O)(c1ccc(O)cc1)c1ccc(O)cc1,inactive,
CCCCC(CC)COP(=O)(Oc1ccccc1)Oc1ccccc1 (stereo unspecified),inactive,
O=C(O)C(F)(OC(F)(F)C(F)(F)C(F)(F)F)C(F)(F)F (stereo unspecified),inactive,
O=C(O)C(F)(F)OC(F)(F)C(F)(F)OC(F)(F)C(=O)O,inactive,
O=C(O)C(F)(F)OC(F)(F)C(F)(F)OC(F)(F)F,inactive,
OCC(F)(F)OC(F)(F)C(F)(F)OC(F)(F)C(F)(F)OC(F)(F)F,inactive,
O=C(O)C(F)(F)C(F)(F)C(=O)O,inactive,
